Our source for the cross-linked residues values is paper PMC12350791.

Some targets named below: USP39 (UniProt Q53GS9); SF1 (UniProt Q15637); SF3A1 (UniProt Q15459); SF3B3 (UniProt Q15393); SF3B2 (UniProt Q13435); SMC4 (UniProt Q9NTJ3); SNRPD1 (UniProt P62314); SNRPD3 (UniProt P62318); SNU13 (UniProt P55769); SPC25 (UniProt Q9HBM1); SPG11 (UniProt Q96JI7); STAT5B (UniProt P51692); STK24 (UniProt Q9Y6E0); SYMPK (UniProt Q92797); THOC1 (UniProt Q96FV9); THOC3 (UniProt Q96J01); THOC7 (UniProt Q6I9Y2); THRAP3 (UniProt Q9Y2W1); TMED2 (UniProt Q15363); TMED4 (UniProt Q7Z7H5); TMED7 (UniProt Q9Y3B3); TMED9 (UniProt Q9BVK6); TSNAX (UniProt Q99598); TXLNG (UniProt Q9NUQ3); UBE2I (UniProt P63279); UQCRC2 (UniProt P22695); UXT (UniProt Q9UBK9).

Holding throughout (assay): cross-linking mass spectrometry
Common to all, as to settings: DSBSO, in cells or nuclear extract, not told apart

Sequence of TMED10, P49755 (P49755 whole entry): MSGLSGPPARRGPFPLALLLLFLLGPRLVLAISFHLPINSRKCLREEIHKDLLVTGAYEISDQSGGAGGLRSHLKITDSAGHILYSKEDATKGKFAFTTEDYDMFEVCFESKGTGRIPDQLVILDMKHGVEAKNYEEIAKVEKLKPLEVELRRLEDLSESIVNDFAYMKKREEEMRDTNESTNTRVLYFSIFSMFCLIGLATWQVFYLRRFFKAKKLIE
Sequence of SF3A1 (Q15459 whole entry): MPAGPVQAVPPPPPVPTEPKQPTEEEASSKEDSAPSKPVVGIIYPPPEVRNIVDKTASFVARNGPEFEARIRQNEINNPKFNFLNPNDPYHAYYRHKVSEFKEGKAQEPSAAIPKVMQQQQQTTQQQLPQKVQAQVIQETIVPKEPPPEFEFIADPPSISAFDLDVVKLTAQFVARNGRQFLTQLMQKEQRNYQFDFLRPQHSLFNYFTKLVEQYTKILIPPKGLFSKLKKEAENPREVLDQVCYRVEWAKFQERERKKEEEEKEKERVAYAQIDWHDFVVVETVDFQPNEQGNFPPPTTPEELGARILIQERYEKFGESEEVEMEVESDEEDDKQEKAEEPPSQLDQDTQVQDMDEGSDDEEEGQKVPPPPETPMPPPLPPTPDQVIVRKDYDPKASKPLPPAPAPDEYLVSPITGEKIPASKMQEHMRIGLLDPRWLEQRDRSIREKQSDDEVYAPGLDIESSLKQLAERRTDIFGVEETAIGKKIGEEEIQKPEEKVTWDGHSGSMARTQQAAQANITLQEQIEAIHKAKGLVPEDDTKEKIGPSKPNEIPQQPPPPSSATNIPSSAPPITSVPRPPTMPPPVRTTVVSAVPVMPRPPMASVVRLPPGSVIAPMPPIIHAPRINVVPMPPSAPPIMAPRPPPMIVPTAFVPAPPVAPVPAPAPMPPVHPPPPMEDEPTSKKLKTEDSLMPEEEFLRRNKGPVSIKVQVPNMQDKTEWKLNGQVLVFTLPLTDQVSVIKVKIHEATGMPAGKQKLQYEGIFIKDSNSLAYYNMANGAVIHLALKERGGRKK
Sequence of SF3A3, Q12874 (Q12874 whole entry): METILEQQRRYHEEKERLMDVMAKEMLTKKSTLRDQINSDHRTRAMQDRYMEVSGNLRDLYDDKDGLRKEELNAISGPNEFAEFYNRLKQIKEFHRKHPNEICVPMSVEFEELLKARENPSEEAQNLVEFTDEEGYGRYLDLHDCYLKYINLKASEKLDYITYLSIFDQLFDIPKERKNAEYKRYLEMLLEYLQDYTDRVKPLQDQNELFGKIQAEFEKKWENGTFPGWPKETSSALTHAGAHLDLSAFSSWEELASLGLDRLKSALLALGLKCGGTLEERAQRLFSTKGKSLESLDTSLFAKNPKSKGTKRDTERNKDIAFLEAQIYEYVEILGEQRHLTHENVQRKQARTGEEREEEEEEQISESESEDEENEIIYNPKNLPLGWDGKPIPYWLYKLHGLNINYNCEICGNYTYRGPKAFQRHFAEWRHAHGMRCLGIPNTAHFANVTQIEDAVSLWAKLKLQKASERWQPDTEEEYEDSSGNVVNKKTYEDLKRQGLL
Sequence of THOC5, Q13769 (Q13769 whole entry): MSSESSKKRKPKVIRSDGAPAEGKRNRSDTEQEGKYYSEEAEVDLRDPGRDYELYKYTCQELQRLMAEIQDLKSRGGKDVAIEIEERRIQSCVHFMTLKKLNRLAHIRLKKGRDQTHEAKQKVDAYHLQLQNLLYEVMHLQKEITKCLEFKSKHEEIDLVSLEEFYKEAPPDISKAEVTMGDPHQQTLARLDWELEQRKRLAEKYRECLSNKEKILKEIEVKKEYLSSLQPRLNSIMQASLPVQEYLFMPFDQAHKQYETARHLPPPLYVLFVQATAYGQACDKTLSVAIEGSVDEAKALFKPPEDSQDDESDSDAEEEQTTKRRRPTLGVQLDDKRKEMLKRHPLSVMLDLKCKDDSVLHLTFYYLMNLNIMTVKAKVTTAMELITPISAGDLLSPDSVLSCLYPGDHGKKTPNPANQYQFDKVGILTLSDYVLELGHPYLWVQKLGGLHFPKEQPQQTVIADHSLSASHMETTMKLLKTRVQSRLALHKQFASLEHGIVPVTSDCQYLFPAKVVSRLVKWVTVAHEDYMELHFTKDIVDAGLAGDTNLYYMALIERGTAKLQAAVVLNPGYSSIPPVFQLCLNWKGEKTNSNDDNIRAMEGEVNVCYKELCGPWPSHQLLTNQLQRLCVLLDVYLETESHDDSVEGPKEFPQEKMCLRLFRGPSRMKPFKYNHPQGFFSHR
Sequence of SF3B2 (Q13435 whole entry): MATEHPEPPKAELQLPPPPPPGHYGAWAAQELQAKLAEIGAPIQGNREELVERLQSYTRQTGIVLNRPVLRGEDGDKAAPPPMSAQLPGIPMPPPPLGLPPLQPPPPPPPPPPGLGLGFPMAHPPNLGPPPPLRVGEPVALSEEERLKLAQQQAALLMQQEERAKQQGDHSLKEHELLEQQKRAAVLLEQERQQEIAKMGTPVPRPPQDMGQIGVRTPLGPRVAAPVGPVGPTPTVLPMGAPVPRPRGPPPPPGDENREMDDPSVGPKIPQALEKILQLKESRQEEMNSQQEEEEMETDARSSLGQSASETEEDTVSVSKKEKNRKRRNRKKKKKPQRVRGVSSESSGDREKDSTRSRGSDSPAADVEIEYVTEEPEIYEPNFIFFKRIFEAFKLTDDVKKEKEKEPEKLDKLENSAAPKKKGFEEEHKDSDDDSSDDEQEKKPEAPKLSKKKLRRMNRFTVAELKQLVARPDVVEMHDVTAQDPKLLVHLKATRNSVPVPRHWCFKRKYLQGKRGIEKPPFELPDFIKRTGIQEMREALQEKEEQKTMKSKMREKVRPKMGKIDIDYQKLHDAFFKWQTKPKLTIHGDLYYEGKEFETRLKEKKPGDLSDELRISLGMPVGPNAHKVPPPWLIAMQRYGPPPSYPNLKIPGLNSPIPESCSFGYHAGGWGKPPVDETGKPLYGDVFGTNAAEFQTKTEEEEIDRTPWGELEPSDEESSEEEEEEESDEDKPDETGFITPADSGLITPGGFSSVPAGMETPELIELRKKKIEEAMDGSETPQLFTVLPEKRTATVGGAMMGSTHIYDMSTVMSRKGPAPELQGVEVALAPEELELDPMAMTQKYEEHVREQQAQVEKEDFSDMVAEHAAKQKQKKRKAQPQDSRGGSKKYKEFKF
Sequence of SF3B2, Q13435 (Q13435 whole entry): as above
Sequence of SF3B3 (Q15393 whole entry): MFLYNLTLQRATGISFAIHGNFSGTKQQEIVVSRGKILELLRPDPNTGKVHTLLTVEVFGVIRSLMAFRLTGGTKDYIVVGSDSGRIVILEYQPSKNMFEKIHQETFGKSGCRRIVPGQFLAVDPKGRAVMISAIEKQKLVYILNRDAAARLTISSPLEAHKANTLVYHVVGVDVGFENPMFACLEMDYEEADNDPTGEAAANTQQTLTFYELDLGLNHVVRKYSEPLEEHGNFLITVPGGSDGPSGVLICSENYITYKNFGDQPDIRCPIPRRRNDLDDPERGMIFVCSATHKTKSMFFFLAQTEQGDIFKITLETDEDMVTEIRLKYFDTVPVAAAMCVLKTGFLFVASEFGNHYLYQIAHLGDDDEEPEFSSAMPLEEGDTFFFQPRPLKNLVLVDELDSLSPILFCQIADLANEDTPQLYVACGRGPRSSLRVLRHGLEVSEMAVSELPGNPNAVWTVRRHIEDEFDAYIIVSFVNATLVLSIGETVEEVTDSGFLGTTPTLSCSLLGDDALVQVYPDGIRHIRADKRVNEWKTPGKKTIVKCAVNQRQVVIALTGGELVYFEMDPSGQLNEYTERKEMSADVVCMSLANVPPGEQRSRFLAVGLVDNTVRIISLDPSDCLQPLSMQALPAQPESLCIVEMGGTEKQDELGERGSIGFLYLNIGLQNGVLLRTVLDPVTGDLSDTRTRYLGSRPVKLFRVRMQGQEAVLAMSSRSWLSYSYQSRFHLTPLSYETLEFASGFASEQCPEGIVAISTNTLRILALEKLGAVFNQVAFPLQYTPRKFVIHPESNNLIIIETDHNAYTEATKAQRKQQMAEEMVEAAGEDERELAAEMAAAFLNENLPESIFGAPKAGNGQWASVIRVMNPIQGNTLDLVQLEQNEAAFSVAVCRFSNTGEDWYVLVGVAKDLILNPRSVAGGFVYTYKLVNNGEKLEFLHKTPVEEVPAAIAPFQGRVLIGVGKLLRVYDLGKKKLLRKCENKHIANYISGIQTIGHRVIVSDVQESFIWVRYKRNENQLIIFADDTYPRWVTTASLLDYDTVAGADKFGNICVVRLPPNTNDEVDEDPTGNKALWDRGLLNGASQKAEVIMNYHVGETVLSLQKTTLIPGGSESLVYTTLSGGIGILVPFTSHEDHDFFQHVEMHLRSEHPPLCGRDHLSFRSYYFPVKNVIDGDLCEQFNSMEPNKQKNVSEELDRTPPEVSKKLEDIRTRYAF
Sequence of TMED4 (Q7Z7H5 whole entry): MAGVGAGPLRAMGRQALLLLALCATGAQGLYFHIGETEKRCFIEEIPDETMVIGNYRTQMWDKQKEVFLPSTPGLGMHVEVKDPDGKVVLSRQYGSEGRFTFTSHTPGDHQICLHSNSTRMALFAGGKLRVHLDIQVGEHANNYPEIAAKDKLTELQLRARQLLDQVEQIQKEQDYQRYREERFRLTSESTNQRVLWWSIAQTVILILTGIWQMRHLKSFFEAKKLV
Sequence of TMED2, Q15363 (Q15363 whole entry): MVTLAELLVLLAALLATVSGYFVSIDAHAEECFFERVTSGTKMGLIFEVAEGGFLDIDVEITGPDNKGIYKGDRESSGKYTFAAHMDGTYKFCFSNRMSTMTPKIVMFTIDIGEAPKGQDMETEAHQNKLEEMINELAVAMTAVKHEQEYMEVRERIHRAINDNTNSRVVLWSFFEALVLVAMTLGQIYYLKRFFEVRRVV
Sequence of TMED9 (Q9BVK6 whole entry): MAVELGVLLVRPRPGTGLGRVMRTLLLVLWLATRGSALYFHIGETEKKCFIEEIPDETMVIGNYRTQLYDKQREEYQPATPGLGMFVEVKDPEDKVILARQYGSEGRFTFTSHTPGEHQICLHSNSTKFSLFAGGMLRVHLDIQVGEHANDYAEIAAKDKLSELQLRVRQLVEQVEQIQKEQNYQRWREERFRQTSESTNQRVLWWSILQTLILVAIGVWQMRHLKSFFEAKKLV

Take EFTUD2, Q15029: the cross-linked residues entry with USP39 is given as “K646 - K308”.

Consider IREB2, P48200, for which the cross-linked residues entry with SF1 is on record as “K530 - K169”.

Take SF3B2, Q13435: the cross-linked residues entry with SF3A1 is on record as “K275 - K55”; in the experiment with SF3B3 it was “K486 - K965”.

As to SF3A2, Q15428, in the experiment with SF3A1, the cross-linked residues entry is listed as “K190 - K264”.

Turning to SF3A3, Q12874, the cross-linked residues entry with SF3B2 was “K69 - K280”; with SF3B3 it was “K496 - K974”.

Regarding SF3B1, O75533, the cross-linked residues entry with SF3B2 is listed as “K1292 - K486”.

With NCAPH, Q15003, in the experiment with SMC4, the cross-linked residues entry was “K725 - K99”.

As for SNRPB, P14678, the cross-linked residues entry in the experiment with SNRPD1 is recorded as “K54 - K44”.

On to SNRPC, P09234, for which the cross-linked residues result with SNRPD3 is “K52 - K78”.

As for PRPF6, O94906, in the experiment with SNU13, the cross-linked residues entry is listed as “K775 - K113”.

On to TBC1D9B, Q66K14, for which the cross-linked residues entry in the experiment with SPC25 was “K1066 - K90”.

Take RPS16, P62249: the cross-linked residues result in the experiment with SPG11 was “K60 - K942”.

Take STAT5A, P42229: the cross-linked residues result in the experiment with STAT5B is “K86 - K86”.

Turning to PDCD10, Q9BUL8, the cross-linked residues result in the experiment with STK24 is on record as “K70 - K347”.

On to CSTF2, P33240, for which the cross-linked residues result with SYMPK is given as “K189 - K490”.

As to THOC7, Q6I9Y2, the cross-linked residues entry with THOC1 was “K32 - S2”.

Consider THOC5, Q13769, for which the cross-linked residues entry is given as “K223 - K171” with THOC3 and “K223 - K159” with THOC7.

Take NDUFAF2, Q8N183: in the experiment with THRAP3, the cross-linked residues result is “K57 - K668”.

With TMED10, P49755, the results for the cross-linked residues entry with TMED2, in the experiment with TMED4 and with TMED7 were “K145 - K129”, “K145 - K152” and “K169 - K91”, respectively.

Take TMED2, Q15363: the cross-linked residues result in the experiment with TMED4 is reported as “K129 - K152”; in the experiment with TMED9, “K129 - K160”.

Turning to TSN, Q15631, the cross-linked residues result with TSNAX is given as “K219 - K269”.

With TXLNA, P40222, the cross-linked residues result with TXLNG is “K216 - K191”.

In the case of RANBP2, P49792, the cross-linked residues entry with UBE2I is “K2687 - K49”.

On to COX5B, P10606, for which the cross-linked residues entry with UQCRC2 is recorded as “K57 - K23”.

With PDRG1, Q9NUG6, the cross-linked residues entry with UXT is “K36 - K48”.
